From PubChem BioAssay AID720553 (National Center for Advancing Translational Sciences (NCATS), 2013)
Hit rate of the full screen: of about 340,000 compounds, about 3,300 (0.97%) were called active. The full list was thinned out, with actives kept by preference. Values without a mark were called inactive.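 How the source made its calls: active means maximum activity change below -70%; inconclusive means maximum activity change from -70% to -50%; inactive means maximum activity change above -50%.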

System: Potassium voltage-gated channel subfamily H member 2, brain isoform KCNH2 3.1 (human)
Experiment: qHTS for Inhibitors of KCHN2 3.1: Mutant qHTS
Details: U2OS KCNH2 3.1, thallium flux FluxOr; stronger effect = lower value
Method in brief: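 Normalized rate constant (relative to positive and negative DMSO controls) derived from a 2 min kinetic fluorescence read after stimulation; U2OS cells expressing the 3.1 isoform via virus at 1.77 x 10^8 /mL.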
On the % scale 0 is the no-effect control and ±100 the full control effect.

Compound	activity change
CCn1c(CNS(=O)(=O)c2ccc(Cl)cc2)n[nH]c1=S	-7.51%
O=C(c1ccc(F)cc1)C1CCN(Cc2cn[nH]c2-c2ccccc2)CC1	-104% (active)
CCOC(=O)C1CCN(Cc2c(C(=O)N3CCOCC3)nc3c(C)cccn23)CC1	-6.64%
CCCN1Cc2cccc(C(=O)Nc3ccc(S(=O)(=O)N4CCCCCC4)cc3)c2C1=O	-4.68%
O=C(Nc1ccc(F)c([N+](=O)[O-])c1)C1CC(=O)N(Cc2ccccc2)C1 (stereo not given)	-5.91%
COC(=O)[C@H](Cc1ccccc1)NC(=O)[C@@H]1C[C@H]1[C@@H](NC(=O)OCc1ccccc1)c1ccccc1	-95.1% (active)
Cc1ccc(S(=O)(=O)N2C[C@H]3C(=O)C[C@@H](c4cccc5ccccc45)N(S(=O)(=O)c4ccc(C)cc4)[C@H]3C[C@H]2c2ccc(Cl)cc2)cc1	5.42%
O=c1[nH]c(CN2CCOCC2)nc2scc(-c3ccccc3)c12	0.718%
CCOC(=O)C1CCN(C(=O)c2ccc3c(=O)n4nc(Nc5ccccc5CC)sc4nc3c2)CC1	-6.19%
O=C(Nc1ccncc1)Nc1ccc(F)cc1	20.7%
O=C(Nc1ccnn1C1CCN(Cc2cccc(OCCO)c2)CC1)C1CCCC1	5.49%
Cc1c(CN2CCC(n3nccc3NC(=O)CCc3ccccc3)CC2)cnn1C	6.8%
CCOC(=O)N1CCN(C(=O)C2CCN(S(=O)(=O)c3cc(Cl)ccc3OCC)CC2)CC1	-0.753%
COc1cccc(NC(=O)N(C)C[C@@H]2Oc3ncc(Br)cc3C(=O)N([C@@H](C)CO)C[C@H]2C)c1	-4.03%
Nc1ccc2nc3c(=O)[nH]c(=S)[nH]c3nc2c1	-92.4% (active)
CC(C)C1C2=C(CC(C)(C)CC2=O)ON1c1ccccc1 (stereo not given)	-4.1%
COc1ccc(S(=O)(=O)N2CCCCC2)cc1NC(=O)COc1ccccc1	-11.6%
COc1ccc(CCNC(=O)COC(=O)Cc2ccccc2F)cc1	8.82%
COc1cccc(CC2(CO)CCCN(Cc3ccc(OC(F)F)cc3)C2)c1 (stereo not given)	-90.5% (active)
CCOC(=O)c1c(S(=O)(=O)Nc2cccc(Cl)c2)c(C)n(C)c1C	-89.7% (active)
Cc1csc(=O)n1CCC(=O)OCC(=O)Nc1ccc(N2CCOCC2)cc1	26.4%
O=C(C[C@H]1C[C@@H]2c3cc(NC(=O)C4CCC4)ccc3O[C@@H]2[C@H](CO)O1)NC1CCCCC1	-25.5%
O=C(N/C(=C\c1ccc([N+](=O)[O-])cc1)C(=O)N1CCOCC1)c1cccc(Br)c1	-83.4% (active)

Compound	activity change
COc1cc(-c2nnc(NC(=O)CS(=O)(=O)c3ccc(Cl)cc3)o2)cc(OC)c1OC	3.81%
CCOc1ccc(C2c3[nH]c4ccccc4c3CCN2Cc2cccn2-c2ncccn2)cc1 (stereo not given)	-73.3% (active)
Nc1nnc(SCC(=O)NCC(=O)Nc2ccc(F)c(F)c2F)s1	-119% (active)
COc1cccc(OCC(=O)NCCS(=O)(=O)N2CCN(c3ccccc3)CC2)c1	-1.4%
CC(C)Oc1ccc(CCc2nnc(SCC(=O)O)n2-c2ccccc2)cc1	-77.9% (active)
COc1ccc(Nc2ccc3ccccc3c2)cc1	-0.36%
NC(CSC(c1ccccc1)(c1ccccc1)c1ccc(-c2ccccc2)cc1)C(=O)O (stereo not given)	-0.906%
O=C(NC1CCCC1)c1cc(-c2ccccc2)on1	4.52%
CC(C)C1CCN(C(=O)C2CCC(=O)N(C3CCCCCC3)C2)CC1 (stereo not given)	-5.43%
CSc1ncccc1C(=O)N1CCCC(Nc2ccc(F)c(F)c2)C1 (stereo not given)	-0.997%
CC1(C)Cc2c(C#N)c(SCc3nc4ccccc4[nH]3)nc(N3CCOCC3)c2CO1	1.1%
CCOc1ccc(NS(=O)(=O)c2ccc(C(=O)NCC3CCCO3)cc2)cc1 (stereo not given)	3.29%
CC(=O)c1ccc(NC(=S)N(Cc2ccccc2)C(C)C2CC2)cc1 (stereo not given)	-99.2% (active)
CCC(CC)COC(=O)C1=C(C)NC(=O)NC1c1ccc([N+](=O)[O-])cc1 (stereo not given)	10.1%
Cc1cc(Cl)ccc1C(=O)C1CCCN(C(=O)c2ccc3c(c2)OCO3)C1 (stereo not given)	1.67%
Cc1csc(SCC(=O)Nc2ccc(C)c(S(=O)(=O)N(C)C)c2)n1	-4.71%
Cc1ccc2nc(-c3ccc(NC(=O)c4cccnc4)cc3)oc2c1	-11.7%
O=C(COc1ccc(S(=O)(=O)N2CCCC2)cc1[N+](=O)[O-])N1CCCCC1	-5.01%
O=C(Nc1ccccc1-c1ccccc1)c1cccs1	3.41%
CC(C)c1cc(C(=O)N(C)C2CCCN(Cc3ccccc3F)C2)n(C)n1 (stereo not given)	-13.2%
CN(C)/C=C(/C(=O)c1ccc(Cl)cc1)S(=O)(=O)c1ccccc1	3.05%
COc1ccc(N)cc1NC(=O)CN1CCOCC1	1.24%
COc1ccc(C(=O)NCC2CCCO2)cc1S(=O)(=O)NCc1ccc(Cl)cc1 (stereo not given)	-6.01%

Compound	activity change
CN1CCN(CCNC(=O)Nc2ccc([N+](=O)[O-])cc2)CC1	4.38%
CCOC(=O)c1cc(-c2sc(NC(=O)c3ccccc3)nc2C)n(CCO)n1	-0.33%
O=NN(CCCl)C(=O)NCCc1cccc[n+]1[O-]	-3.54%
CN1CCn2cnc(C(=O)NCC(=O)OC(C)(C)C)c2C1=O	8.04%
Cc1ccc(C(=O)Nc2ccccc2-c2ccccc2)cc1S(=O)(=O)Nc1ccccc1	-81.2% (active)
Cc1ccccc1NC(=O)Cc1nc(COC(=O)C(C)(C)Oc2ccc(Cl)cc2)cs1	0.0076%
COc1ccc(-c2[nH]nc3c2C(c2ccncc2)C(C#N)=C(N)O3)cc1 (stereo not given)	4.99%
Cc1ccc(CCNC(=O)CN2C(=O)CSc3ccc(S(=O)(=O)N4CCOCC4)cc32)cc1	4.19%
Cc1cccc(S(=O)(=O)N(C)C[C@@H]2OCc3cnnn3CCCC(=O)N([C@H](C)CO)C[C@@H]2C)c1	15.7%
Cc1ccc(C(=O)N/C(=C\c2ccc(F)cc2)C(=O)NCCN2CCOCC2)cc1	-89.5% (active)
C[C@H]1CN([C@@H](C)CO)C(=O)c2cc(Br)cnc2O[C@H]1CN(C)S(=O)(=O)c1cccs1	-4.3%
Nc1nonc1-n1nnc(C(=O)N/N=C\c2ccncc2)c1CN1CCCCC1	-0.869%
Cc1cccc(NC(=O)CSCC(=O)Nc2nnc(C3CC3)s2)c1	-6.65%
CC(C)(C)OC(=O)CNC(=O)c1[nH]cnc1C(=O)N[C@@H](Cc1ccccc1)C(=O)OCc1ccccc1	-2.87%
COc1ccc(NC(=O)N(C)C[C@H]2Oc3ncc(C#C[C@@H](C)O)cc3C(=O)N([C@H](C)CO)C[C@H]2C)cc1	-1.97%
COc1ccc(NC(=O)C[C@H]2C(=O)N(CCc3ccccc3)C[C@@H]2C)cc1	5.84%
O=C(CN1CCCCCC1)Nc1ccc(Cl)cc1F	7.99%
CC1CN(C(=O)CCC(=O)NCCCN2CCC(Cc3ccccc3)CC2)c2cc(Cl)ccc2O1 (stereo not given)	-84.9% (active)
Cc1ccc(Oc2ccc3c(c2)C(=O)N(c2cccc4cccnc24)C3=O)cc1	-1.2%
COc1cc2nnn(-c3ccncc3)c2cc1OC	-4.09%
O=C(Nc1ccccc1N1CCN(C(=O)c2ccccc2)CC1)c1ccco1	-10.9%
Cc1nnc(SC(C)C(=O)c2c[nH]c3ccccc23)n1C1CC1 (stereo not given)	-8.46%
CC(C)[C@H](NC(=O)c1ccccc1F)C(=O)Nc1cccc(S(=O)(=O)N2CCOCC2)c1	9.74%

Compound	activity change
Cc1cccc(N2CCC(NCc3c(C(=O)N4CCCCC4)nc4c(C)cccn34)CC2)c1	-70.6% (active)
O=C(c1cc2cc(F)ccc2[nH]1)N1CCN(c2ccc(F)cc2)CC1	-39.9%
O=C1c2ccccc2C(=O)N1CCCCCCN1C(=O)c2ccccc2C1=O	6.18%
O=C(N/N=C/c1ccc2c(c1)OCO2)C(=O)N1CCCC1	-5.78%
COc1cccc(NC(=S)N(CCc2c(C)[nH]c3ccccc23)Cc2ccco2)c1	-11%
CC(Sc1ccc(S(=O)(=O)N2CCN(C)CC2)cn1)C(=O)NC1CCCC(C)C1C (stereo not given)	-1.67%
COc1ccc(S(=O)(=O)N2CCC(C(=O)NCCC(=O)Nc3ccccc3OC)CC2)cc1	7.34%
NC1=NC[C@@H](Cc2ccc(O)cc2)N1CC1CCCCC1	19%
COc1ccc(NC(=O)c2sc3nc(C)nc(N4CCN(c5ccccn5)CC4)c3c2C)c(OC)c1	-30.8%
O=C(Nc1sc2c(c1C(=O)O)CCC2)c1ccccc1F	-113% (active)
CCOC(=O)CSc1nc2c(c(=O)n(Cc3ccccc3Cl)c(=O)n2C)n1C	-10.8%
O=Cc1cn(CCOc2ccc(F)cc2)c2ccccc12	-5.46%
O=C(COC(=O)CCc1c[nH]c2ccccc12)Nc1cccc(Cl)c1	-6.53%
COCCCn1c(=O)/c(=C/c2ccccc2OC(C)C)s/c1=C(\C#N)C(=O)Nc1ccc(C(=O)O)cc1	1.1%
Cc1nc(N2CCN(c3ccccn3)CC2)c2c(C)c(C(=O)Nc3ccc(F)cc3)sc2n1	-101% (active)
COc1ccc(CN2CN(C3CCCC3)CSC2=S)cc1	-9.2%
COc1ccc2[nH]c(=O)c(CN(CC3CCCO3)C(=O)Nc3ccccc3)cc2c1 (stereo not given)	8.12%
COC(=O)c1ccc(N2CCOCC2)c(NC(=O)c2ccc(Br)o2)c1	-2.48%
Nc1nnc(SCC(=O)NC2CCCc3ccccc32)s1 (stereo not given)	-15.6%
Cc1ccc2c(c1)N(S(=O)(=O)c1cc(-c3cc(C)no3)ccc1C)CCO2	-82.2% (active)
CN1OC[C@@H]2CN(C(=O)c3ccc(-c4ccccc4)cc3)[C@H](c3ccc(-c4cccc(F)c4)cc3)C[C@@H]21	-5.34%
